Consider nine compounds from PubChem BioAssay (NCI).

Compounds without any hit were thinned out: in the full panel of roughly 79,000, 15% have a hit. Unmarked numbers belong to inactive results. Calls of active or inactive are those of the source. Cut-off read from the data, not from the text of the source: active = growth inhibition above about 70%; inactive = the rest. *1 amine or outer side, *2 acyl side, *3 side chain or, on linkers, in order; H or OH if unused. Where a SMILES comes first, the peptide text is derived from it. Bridges are numbered along the chain shown (N, C = ends). Roman numbers before positions name the chains, in order. [ ]: non-standard residue; d: D form. Actinocin(1to9) = Cc1c2oc3c(C)ccc(C(=O)[*:2])c3nc-2c(C(=O)[*:1])c(N)c1=O; NMeV = CN[CH](C(=O)O)C(C)C; Sar = CNCC(=O)O

Experiment [1] can be described thus: NCI Yeast Anticancer Drug Screen. Data for the rad50 strain (AID 155).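 Note: 0% = growth of vehicle-only cultures of the same strain.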 The conditions noted are these: S. cerevisiae rad50 strain growth inhibition, hits give high values. In a few lines:
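Genetically altered yeast (DNA repair pathway); compound treatment; growth inhibition vs vehicle ctrl.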

A short description of experiment [2]: NCI Yeast Anticancer Drug Screen. Data for the mec2-1 strain (AID 157). The conditions noted are these: S. cerevisiae mec2-1 strain, hits give high values. The method, boiled down:
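Compounds were applied to mec2-1 yeast cells. Their growth was then compared with that of vehicle-treated cultures to give growth inhibition.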

A short description of experiment [3]: NCI Yeast Anticancer Drug Screen. Data for the sgs1 mgt1 strain (AID 161).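 Note: 0% = growth of cultures given vehicle only.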 The conditions noted are these: S. cerevisiae sgs1 mgt1 strain, hits give high values. In a few lines: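 Yeast cells carrying a defined DNA-repair defect were exposed to test compounds. Growth inhibition was measured relative to vehicle-treated controls.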
Experiment [4] can be described thus: NCI Yeast Anticancer Drug Screen. Data for the cln2 rad14 strain (AID 165).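 Note: 0% = growth equal to vehicle treated cultures.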 The conditions noted are these: S. cerevisiae cln2 rad14 strain, hits give high values. The method, boiled down:
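Strain: cln2 rad14 yeast, altered in cell cycle control and DNA damage repair. Read-out: growth inhibition vs vehicle.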

Experiment [5] is described as follows: NCI Yeast Anticancer Drug Screen. Data for the bub3 strain (AID 167). The conditions noted are these: S. cerevisiae bub3 mutant strain, hits give high values. In a few lines:
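Yeast carrying a defined mutation is treated with each compound, and growth is compared with that of vehicle-exposed cells to give inhibition.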

Experiment [6] can be described thus: NCI Yeast Anticancer Drug Screen. Data for the mlh1 rad18 strain (AID 175). The conditions noted are these: S. cerevisiae mlh1 rad18 strain growth inhibition, hits give high values. In a few lines: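 A repair-deficient yeast strain is exposed to test compound, and growth is scored relative to vehicle-treated controls.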
[7] abbreviates: at 5.0 µM (retest, dose inferred, filed as 0.5).
Setting [8] is: at 50.0 µM (retest, dose inferred, filed as 5.0).

Consider `CCC(C)C1NC(=O)C(NC(=O)c2c3nc4c(C(=O)NC5C(=O)NC(C(C)CC)C(=O)N6CCCC6C(=O)N(C)CC(=O)N(C)C(C(C)C)C(=O)OC5C)ccc(C)c4oc-3c(C)c(=O)c2N)C(C)OC(=O)C(C(C)C)N(C)C(=O)CN(C)C(=O)C2CCCN2C1=O` (configuration not stated) (I: TIP[Sar][NMeV] / II: TIP[Sar][NMeV]; ester I:1-I:C, II:1-II:C; linker I:N-II:N via Actinocin(1to9); configuration not given here), for which the growth inhibition is 66% in experiment [1] (setting [7]); 98% (active) in experiment [1] (setting [8]); 91% (active) in experiment [1] (at 50.0 µM); 33% in experiment [2] (setting [7]); 99% (active) in experiment [2] (setting [8]); 93.7% (active) in experiment [2] (at 50.0 µM). The growth inhibition was 32% in experiment [3] (setting [7]); 98% (active) in experiment [3] (setting [8]); 92.5% (active) in experiment [3] (at 50.0 µM); 38% in experiment [4] (setting [7]); 97% (active) in experiment [4] (setting [8]); 90.7% (active) in experiment [4] (at 50.0 µM). The growth inhibition in experiment [5] (setting [7]) is 43%; in experiment [5] (setting [8]) it was 99% (active); in experiment [5] (at 50.0 µM) it was 92.6% (active); in experiment [6] (setting [7]), 67%; in experiment [6] (setting [8]), 98% (active); in experiment [6] (at 50.0 µM), 88.3% (active).

As for `CCOC(=O)NC(/C=C/c1ccccc1)NC(=O)OCC`, the growth inhibition in experiment [1] (setting [7]) is -2%; in experiment [1] (setting [8]), -27%; in experiment [1] (at 50.0 µM) it was 61.8%; in experiment [2] (setting [7]), -1%; in experiment [2] (setting [8]), -31%; in experiment [2] (at 50.0 µM), 29.6%. For the same compound, the growth inhibition in experiment [3] (setting [7]) is -4%; in experiment [3] (setting [8]), -29%; in experiment [3] (at 50.0 µM), 30.1%; in experiment [4] (setting [7]) it was 5%; in experiment [4] (setting [8]), -33%; in experiment [4] (at 50.0 µM), 29.9%. Further, the growth inhibition was 2% in experiment [5] (setting [7]); -20% in experiment [5] (setting [8]); 11.8% in experiment [5] (at 50.0 µM); 1% in experiment [6] (setting [7]); -26% in experiment [6] (setting [8]); 83.6% (active) in experiment [6] (at 50.0 µM).

In the case of `c1ccc(-c2cc3cc4ccccc4cn3c2)cc1`, the growth inhibition in experiment [1] (setting [7]) is 58%; in experiment [1] (setting [8]), 93% (active); in experiment [1] (at 50.0 µM), 83.8% (active); in experiment [2] (setting [7]) it was 43%; in experiment [2] (setting [8]), 94% (active); in experiment [2] (at 50.0 µM), 83.8% (active). Besides, the growth inhibition in experiment [3] (setting [7]) was 52%; in experiment [3] (setting [8]), 97% (active); in experiment [3] (at 50.0 µM) it was 88.8% (active); in experiment [4] (setting [7]) it was 35%; in experiment [4] (setting [8]) it was 84% (active); in experiment [4] (at 50.0 µM), 82.8% (active). Besides, the growth inhibition is 53% in experiment [5] (setting [7]); 97% (active) in experiment [5] (setting [8]); 86.3% (active) in experiment [5] (at 50.0 µM); 61% in experiment [6] (setting [7]); 95% (active) in experiment [6] (setting [8]); 86.7% (active) in experiment [6] (at 50.0 µM).

In the case of `O=C(O)c1ccc2c(c1)C(=O)c1ccccc1C2=O`, the growth inhibition in experiment [1] (setting [7]) is -1%; in experiment [1] (setting [8]), 33%; in experiment [1] (at 50.0 µM), 95.9% (active); in experiment [2] (setting [7]) it was -1%; in experiment [2] (setting [8]) it was 28%; in experiment [2] (at 50.0 µM), 99.3% (active). Also, the growth inhibition in experiment [3] (setting [7]) is 3%; in experiment [3] (setting [8]) it was 26%; in experiment [3] (at 50.0 µM), 91.2% (active); in experiment [4] (setting [7]), -1%; in experiment [4] (setting [8]), 30%; in experiment [4] (at 50.0 µM), 14.2%. The growth inhibition in experiment [5] (setting [7]) was 1%; in experiment [5] (setting [8]), 31%; in experiment [5] (at 50.0 µM) it was 98.7% (active); in experiment [6] (setting [7]) it was -2%; in experiment [6] (setting [8]) it was 41%; in experiment [6] (at 50.0 µM), 96.5% (active).

Consider `On1c(-c2ccccc2)nc2ccccc2c1=S`, for which the growth inhibition in experiment [1] (setting [7]) was 32%; in experiment [1] (setting [8]), 39%; in experiment [1] (at 50.0 µM) it was 86.5% (active); in experiment [2] (setting [7]) it was 41%; in experiment [2] (setting [8]), 43%; in experiment [2] (at 50.0 µM) it was 86.7% (active). In addition, the growth inhibition in experiment [3] (setting [7]) is 47%; in experiment [3] (setting [8]), 95% (active); in experiment [3] (at 50.0 µM), 37%; in experiment [4] (setting [7]) it was 28%; in experiment [4] (setting [8]) it was 95% (active); in experiment [4] (at 50.0 µM), 25.4%. Besides, the growth inhibition in experiment [5] (setting [7]) is 50%; in experiment [5] (setting [8]), 94% (active); in experiment [5] (at 50.0 µM) it was 90.2% (active); in experiment [6] (setting [7]), 39%; in experiment [6] (setting [8]), 43%; in experiment [6] (at 50.0 µM), 84.5% (active).

Take `O=C(c1ccccc1)c1ccc(O)c2ncccc12`: the growth inhibition in experiment [1] (setting [7]) is 23%; in experiment [1] (setting [8]), 99% (active); in experiment [1] (at 50.0 µM), 98.6% (active); in experiment [2] (setting [7]), -11%; in experiment [2] (setting [8]), 99% (active); in experiment [2] (at 50.0 µM) it was 97.8% (active). Moreover, the growth inhibition in experiment [3] (setting [7]) is 10%; in experiment [3] (setting [8]), 99% (active); in experiment [3] (at 50.0 µM), 99% (active); in experiment [4] (setting [7]), -8%; in experiment [4] (setting [8]), 99% (active); in experiment [4] (at 50.0 µM), 98% (active). In addition, the growth inhibition in experiment [5] (setting [7]) was 5%; in experiment [5] (setting [8]), 99% (active); in experiment [5] (at 50.0 µM) it was 98.5% (active); in experiment [6] (setting [7]), 17%; in experiment [6] (setting [8]), 98% (active); in experiment [6] (at 50.0 µM), 98.3% (active).

Consider `CCN(CC)CCNC(Cc1ccccc1)c1ccc(OCc2ccccc2)cc1` (configuration not stated), for which the growth inhibition in experiment [1] (setting [7]) is 39%; in experiment [1] (setting [8]) it was 98% (active); in experiment [1] (at 50.0 µM) it was 86.7% (active); in experiment [2] (setting [7]) it was 28%; in experiment [2] (setting [8]), 98% (active); in experiment [2] (at 50.0 µM), 42.4%. The growth inhibition in experiment [3] (setting [7]) was 42%; in experiment [3] (setting [8]) it was 99% (active); in experiment [3] (at 50.0 µM), 72% (active); in experiment [4] (setting [7]), 35%; in experiment [4] (setting [8]), 94% (active); in experiment [4] (at 50.0 µM), 57.2%. Besides, the growth inhibition in experiment [5] (setting [7]) was 49%; in experiment [5] (setting [8]), 99% (active); in experiment [5] (at 50.0 µM), 87.6% (active); in experiment [6] (setting [7]) it was 47%; in experiment [6] (setting [8]) it was 98% (active); in experiment [6] (at 50.0 µM) it was 84.8% (active).

`Cc1cc(I)nc2ccccc12`: the growth inhibition in experiment [1] (setting [7]) was 0%; in experiment [1] (setting [8]), 15%; in experiment [1] (at 50.0 µM) it was 68.4%; in experiment [2] (setting [7]), -1%; in experiment [2] (setting [8]) it was 1%; in experiment [2] (at 50.0 µM), 21.2%. Besides, the growth inhibition in experiment [3] (setting [7]) was -3%; in experiment [3] (setting [8]) it was 8%; in experiment [3] (at 50.0 µM), 59%; in experiment [4] (setting [7]), -3%; in experiment [4] (setting [8]) it was -18%; in experiment [4] (at 50.0 µM) it was -18.4%. For the same compound, the growth inhibition was -6% in experiment [5] (setting [7]); -13% in experiment [5] (setting [8]); 26.8% in experiment [5] (at 50.0 µM); -2% in experiment [6] (setting [7]); -12% in experiment [6] (setting [8]); 48.7% in experiment [6] (at 50.0 µM).

For the compound `COc1cc(NC(=O)C2=C(C)NC(C)=C(C(=O)Nc3cc(OC)c(Cl)cc3OC)C2c2cccc([N+](=O)[O-])c2)c(OC)cc1Cl`, the growth inhibition in experiment [1] (setting [7]) is -24%; in experiment [1] (setting [8]), 96% (active); in experiment [1] (at 50.0 µM) it was 96.7% (active); in experiment [2] (setting [7]), 5%; in experiment [2] (setting [8]), 97% (active); in experiment [2] (at 50.0 µM) it was 76.3% (active). The growth inhibition in experiment [3] (setting [7]) is 6%; in experiment [3] (setting [8]), 95% (active); in experiment [3] (at 50.0 µM), 96.9% (active); in experiment [4] (setting [7]), -31%; in experiment [4] (setting [8]), 96% (active); in experiment [4] (at 50.0 µM) it was 95.8% (active). For the same compound, the growth inhibition in experiment [5] (setting [7]) was 27%; in experiment [5] (setting [8]) it was 97% (active); in experiment [5] (at 50.0 µM) it was 95.5% (active); in experiment [6] (setting [7]), -14%; in experiment [6] (setting [8]) it was 96% (active); in experiment [6] (at 50.0 µM), 96.9% (active).
